Measured values taken from the supplement of paper PMC7261846.
Counter-ions that a name gives are not always drawn. ± gives the uncertainty stated by the source.

Test system: Candida albicans SNY425 biofilm
Test: biofilm OD600 with compound plus antifungal (OD600 (absorbance)); higher = more biofilm remaining
[1] = assay detail: disruption of 24-h mature biofilm (compound + antifungal for a second 24 h)
[2] = assay detail: sustained inhibition (compound + antifungal during 90-min adherence and 24-h growth)

Structure (SMILES)	biofilm OD600 [1]	biofilm OD600 [2]
CO[C@@H]1[C@H](OC(=O)/C=C/C=C/C=C/C=C/C(=O)O)CC[C@]2(CO2)[C@H]1[C@@]1(C)O[C@@H]1CC=C(C)C [Fumagillin] + OC(Cn1cncn1)(Cn1cncn1)c1ccc(F)cc1F [fluconazole] (first compound 12.5 µM)	0.246 ± 0.013	0.117 ± 0.0056
O=C1Nc2ccc([N+](=O)[O-])cc2C1=O [5-Nitroisatin] + CC[C@H](C)C[C@H](C)CCCCCCCCC(=O)N[C@H]1C[C@@H](O)[C@@H](NCCN)NC(=O)[C@@H]2[C@@H](O)CCN2C(=O)[C@H]([C@H](O)CCN)NC(=O)[C@H]([C@H](O)[C@@H](O)c2ccc(O)cc2)NC(=O)[C@@H]2C[C@@H](O)CN2C(=O)[C@H]([C@@H](C)O)NC1=O [caspofungin] (first compound 12.5 µM)	0.255 ± 0.0081	0.156 ± 0.013
CC(C)C[C@H](NC(=O)[C@H]1O[C@@H]1C(=O)O)C(=O)NCCCCN=C(N)N + OC(Cn1cncn1)(Cn1cncn1)c1ccc(F)cc1F [fluconazole] (first compound 12.5 µM)	0.255 ± 0.012	0.149 ± 0.0057
CC(C)CC(=O)N[C@H](C(=O)N[C@H](C(=O)N[C@@H](CC(C)C)[C@@H](O)CC(=O)N[C@@H](C)C(=O)N[C@@H](CC(C)C)[C@@H](O)CC(=O)O)C(C)C)C(C)C [Pepstatin A] + CC[C@H](C)C[C@H](C)CCCCCCCCC(=O)N[C@H]1C[C@@H](O)[C@@H](NCCN)NC(=O)[C@@H]2[C@@H](O)CCN2C(=O)[C@H]([C@H](O)CCN)NC(=O)[C@H]([C@H](O)[C@@H](O)c2ccc(O)cc2)NC(=O)[C@@H]2C[C@@H](O)CN2C(=O)[C@H]([C@@H](C)O)NC1=O [caspofungin] (first compound 12.5 µM)	0.264 ± 0.01	0.18 ± 0.013
C[C@H](CS)C(=O)N1CCC[C@H]1C(=O)O [Captopril] + CC[C@H](C)C[C@H](C)CCCCCCCCC(=O)N[C@H]1C[C@@H](O)[C@@H](NCCN)NC(=O)[C@@H]2[C@@H](O)CCN2C(=O)[C@H]([C@H](O)CCN)NC(=O)[C@H]([C@H](O)[C@@H](O)c2ccc(O)cc2)NC(=O)[C@@H]2C[C@@H](O)CN2C(=O)[C@H]([C@@H](C)O)NC1=O [caspofungin] (first compound 12.5 µM)	0.286 ± 0.011	0.198 ± 0.0082
CC[C@H](C)[C@H](N)C(=O)N1CCSC1 [P32/98 hemifumarate salt] + OC(Cn1cncn1)(Cn1cncn1)c1ccc(F)cc1F [fluconazole] (first compound 12.5 µM)	0.249 ± 0.0087	0.128 ± 0.0045
CC(C)CN(C[C@@H](O)[C@H](Cc1ccccc1)NC(=O)O[C@H]1CCOC1)S(=O)(=O)c1ccc(N)cc1 [amprenavir] + OC(Cn1cncn1)(Cn1cncn1)c1ccc(F)cc1F [fluconazole] (first compound 12.5 µM)	0.264 ± 0.0069	0.16 ± 0.011
C[C@H](CS)C(=O)N1CCC[C@H]1C(=O)O [Captopril] + C[C@@H]1[C@H](O)[C@@H](C)/C=C/C=C/C=C/C=C/C=C/C=C/C=C/[C@H](O[C@@H]2O[C@H](C)[C@@H](O)[C@H](N)[C@@H]2O)C[C@@H]2O[C@](O)(C[C@@H](O)C[C@@H](O)[C@H](O)CC[C@@H](O)C[C@@H](O)CC(=O)O[C@H]1C)C[C@H](O)[C@H]2C(=O)O [amphotericin B] (first compound 12.5 µM)	0.285 ± 0.011	0.214 ± 0.0071
O=C(O[C@@H]1Cc2c(O)cc(O)cc2O[C@@H]1c1cc(O)c(O)c(O)c1)c1cc(O)c(O)c(O)c1 [Epigallocatechin gallate] + C[C@@H]1[C@H](O)[C@@H](C)/C=C/C=C/C=C/C=C/C=C/C=C/C=C/[C@H](O[C@@H]2O[C@H](C)[C@@H](O)[C@H](N)[C@@H]2O)C[C@@H]2O[C@](O)(C[C@@H](O)C[C@@H](O)[C@H](O)CC[C@@H](O)C[C@@H](O)CC(=O)O[C@H]1C)C[C@H](O)[C@H]2C(=O)O [amphotericin B] (first compound 12.5 µM)	0.27 ± 0.017	0.231 ± 0.014
CCOC(=O)[C@H](CCc1ccccc1)N[C@@H](C)C(=O)N1CCC[C@H]1C(=O)O [Enalapril] + C[C@@H]1[C@H](O)[C@@H](C)/C=C/C=C/C=C/C=C/C=C/C=C/C=C/[C@H](O[C@@H]2O[C@H](C)[C@@H](O)[C@H](N)[C@@H]2O)C[C@@H]2O[C@](O)(C[C@@H](O)C[C@@H](O)[C@H](O)CC[C@@H](O)C[C@@H](O)CC(=O)O[C@H]1C)C[C@H](O)[C@H]2C(=O)O [amphotericin B] (first compound 12.5 µM)	0.279 ± 0.0057	0.197 ± 0.023
